# Assays:
# Assay in all cases: DAPPL (digital affinity profiling via proximity ligation, sequencing); 10 mM Tris-HCl pH 7.5, 50 mM NaCl, 1 mM DTT, 4% glycerol, room temperature, 30 min; GST-TFs on glutathione beads, 16-mer random dsDNA library, 0.1% formaldehyde crosslink after washing; high values mean tight binding
# [1] = molecular target: T1, FLI1 (Homo sapiens, UniProt Q01543 1-452); settings: protein: recombinant; tags: N-terminal GST; dsDNA, one strand shown
# T1 sequence: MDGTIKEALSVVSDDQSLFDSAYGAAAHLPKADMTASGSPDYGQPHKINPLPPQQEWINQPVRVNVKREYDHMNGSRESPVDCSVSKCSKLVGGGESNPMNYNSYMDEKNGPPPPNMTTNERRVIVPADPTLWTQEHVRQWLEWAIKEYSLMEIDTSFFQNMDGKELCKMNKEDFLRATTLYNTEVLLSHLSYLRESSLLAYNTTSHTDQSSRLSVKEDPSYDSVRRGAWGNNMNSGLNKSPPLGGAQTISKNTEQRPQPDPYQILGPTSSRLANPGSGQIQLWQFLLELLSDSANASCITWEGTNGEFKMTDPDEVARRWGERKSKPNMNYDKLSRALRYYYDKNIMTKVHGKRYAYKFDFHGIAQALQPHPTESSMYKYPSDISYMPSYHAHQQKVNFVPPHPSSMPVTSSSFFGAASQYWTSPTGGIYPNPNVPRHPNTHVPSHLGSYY
# How it was run: (§1)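 GST fusions of human transcription factors were expressed in yeast and captured with glutathione beads. Once given DNA barcodes and pooled alongside a tag-only sample, they were incubated for 30 min at room temperature with 200 nmole of a random double-stranded 16-mer DNA library in Tris/NaCl/DTT/glycerol buffer, then washed, crosslinked (0.1% formaldehyde), proximity-ligated, PCR-amplified and sequenced on an Illumina NextSeq500. The binding signal of each hexamer is its read frequency for a factor divided by its frequency for the tag-only sample.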
# [2] = molecular target: T2, ELK1 (Homo sapiens, UniProt P19419 1-428); settings: protein: recombinant; tags: N-terminal GST; dsDNA, one strand shown
# T2 sequence: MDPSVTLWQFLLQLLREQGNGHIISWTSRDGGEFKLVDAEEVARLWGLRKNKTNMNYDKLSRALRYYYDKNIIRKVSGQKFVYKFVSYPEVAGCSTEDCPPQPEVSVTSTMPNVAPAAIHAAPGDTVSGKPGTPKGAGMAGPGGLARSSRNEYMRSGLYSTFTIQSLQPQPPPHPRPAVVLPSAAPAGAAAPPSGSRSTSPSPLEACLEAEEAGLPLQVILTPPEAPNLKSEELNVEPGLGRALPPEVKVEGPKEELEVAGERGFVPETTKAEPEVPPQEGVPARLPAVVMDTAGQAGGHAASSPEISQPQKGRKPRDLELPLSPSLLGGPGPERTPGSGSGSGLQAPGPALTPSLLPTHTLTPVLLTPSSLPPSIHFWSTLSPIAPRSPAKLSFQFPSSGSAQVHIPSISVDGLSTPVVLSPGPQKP
# How it was run: as §1
# [3] = molecular target: T3, GABPA (Homo sapiens, UniProt Q06546 1-454); settings: protein: recombinant; tags: N-terminal GST; dsDNA, one strand shown
# T3 sequence: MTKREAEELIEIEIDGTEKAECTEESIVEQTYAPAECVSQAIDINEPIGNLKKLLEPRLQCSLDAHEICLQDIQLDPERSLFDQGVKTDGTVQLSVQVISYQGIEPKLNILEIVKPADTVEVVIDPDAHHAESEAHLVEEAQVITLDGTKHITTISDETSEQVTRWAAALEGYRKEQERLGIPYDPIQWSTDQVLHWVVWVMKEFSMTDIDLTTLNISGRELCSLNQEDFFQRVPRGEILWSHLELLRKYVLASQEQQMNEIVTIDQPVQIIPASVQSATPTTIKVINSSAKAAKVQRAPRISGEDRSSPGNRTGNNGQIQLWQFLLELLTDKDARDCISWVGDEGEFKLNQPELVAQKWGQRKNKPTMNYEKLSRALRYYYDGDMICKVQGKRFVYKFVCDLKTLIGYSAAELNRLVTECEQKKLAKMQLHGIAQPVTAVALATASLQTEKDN
# How it was run: as §1
# [4] = molecular target: T4, ERG (Homo sapiens, UniProt P11308 1-479); settings: protein: recombinant; tags: N-terminal GST; dsDNA, one strand shown
# T4 sequence: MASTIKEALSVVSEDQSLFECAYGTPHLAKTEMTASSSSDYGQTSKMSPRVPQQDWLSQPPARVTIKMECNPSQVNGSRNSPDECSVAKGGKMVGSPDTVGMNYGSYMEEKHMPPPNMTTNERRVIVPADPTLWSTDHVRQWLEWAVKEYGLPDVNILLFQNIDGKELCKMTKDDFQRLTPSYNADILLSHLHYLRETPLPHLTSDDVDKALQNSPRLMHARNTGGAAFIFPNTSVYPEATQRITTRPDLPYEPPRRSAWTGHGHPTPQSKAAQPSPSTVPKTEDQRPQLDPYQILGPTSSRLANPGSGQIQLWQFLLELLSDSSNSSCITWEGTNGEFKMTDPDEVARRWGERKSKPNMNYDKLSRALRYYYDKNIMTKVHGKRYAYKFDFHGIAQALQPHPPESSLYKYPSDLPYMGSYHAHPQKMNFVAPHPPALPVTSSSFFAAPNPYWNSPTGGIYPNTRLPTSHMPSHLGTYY
# How it was run: as §1
# [5] = molecular target: ELF1 (Homo sapiens, UniProt P32519 1-619); settings: protein: recombinant; tags: N-terminal GST; dsDNA, one strand shown
# How it was run: as §1
# [6] = molecular target: T5, EHF (Homo sapiens, UniProt Q9NZC4 1-300); settings: protein: recombinant; tags: N-terminal GST; dsDNA, one strand shown
# T5 sequence: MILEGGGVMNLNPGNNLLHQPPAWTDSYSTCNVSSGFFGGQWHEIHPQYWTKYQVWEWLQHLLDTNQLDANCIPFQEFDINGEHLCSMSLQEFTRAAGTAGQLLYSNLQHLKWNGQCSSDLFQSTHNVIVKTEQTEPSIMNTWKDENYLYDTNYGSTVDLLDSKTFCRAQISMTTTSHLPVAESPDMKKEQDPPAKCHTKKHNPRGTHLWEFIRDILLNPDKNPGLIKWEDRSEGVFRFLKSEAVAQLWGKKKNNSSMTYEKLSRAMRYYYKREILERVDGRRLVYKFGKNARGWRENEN
# How it was run: as §1
# [7] = molecular target: SPI1 (Homo sapiens, UniProt P17947 1-270); settings: protein: recombinant; tags: N-terminal GST; dsDNA, one strand shown
# How it was run: as §1
# [8] = molecular target: SPIB (Homo sapiens, UniProt Q01892 1-262); settings: protein: recombinant; tags: N-terminal GST; dsDNA, one strand shown
# How it was run: as §1
# [9] = molecular target: T6, ELK3 (Homo sapiens, UniProt P41970 1-407); settings: protein: recombinant; tags: N-terminal GST; dsDNA, one strand shown
# T6 sequence: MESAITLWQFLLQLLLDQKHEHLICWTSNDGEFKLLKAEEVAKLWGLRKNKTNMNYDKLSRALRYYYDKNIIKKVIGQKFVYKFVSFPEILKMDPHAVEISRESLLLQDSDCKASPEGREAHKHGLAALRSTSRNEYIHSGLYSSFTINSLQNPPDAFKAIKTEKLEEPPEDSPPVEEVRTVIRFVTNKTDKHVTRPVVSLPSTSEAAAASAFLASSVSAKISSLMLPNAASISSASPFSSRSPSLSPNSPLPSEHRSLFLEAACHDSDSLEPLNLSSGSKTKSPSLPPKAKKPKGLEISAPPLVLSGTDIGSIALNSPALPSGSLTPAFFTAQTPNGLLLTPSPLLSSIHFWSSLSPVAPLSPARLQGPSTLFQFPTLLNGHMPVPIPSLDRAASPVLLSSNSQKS
# How it was run: as §1
# [10] = molecular target: T7, FEV (Homo sapiens, UniProt Q99581 1-238); settings: protein: recombinant; tags: N-terminal GST; dsDNA, one strand shown
# T7 sequence: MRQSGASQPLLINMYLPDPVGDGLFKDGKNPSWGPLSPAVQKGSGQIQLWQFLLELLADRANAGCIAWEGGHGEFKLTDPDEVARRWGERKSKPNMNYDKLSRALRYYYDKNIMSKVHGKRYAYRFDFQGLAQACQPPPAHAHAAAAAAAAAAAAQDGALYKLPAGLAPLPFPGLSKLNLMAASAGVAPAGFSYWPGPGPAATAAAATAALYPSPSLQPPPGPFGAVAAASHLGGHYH
# How it was run: as §1
# [11] = molecular target: ETV5 (Homo sapiens, UniProt P41161 1-510); settings: protein: recombinant; tags: N-terminal GST; dsDNA, one strand shown
# How it was run: as §1
# [12] = molecular target: HSF1 (Homo sapiens, UniProt Q00613 1-529); settings: protein: recombinant; tags: N-terminal GST; chain copies: 3; dsDNA, one strand shown
# How it was run: as §1
# [13] = molecular target: T8, SPIC (Homo sapiens, UniProt Q8N5J4 1-248); settings: protein: recombinant; tags: N-terminal GST; dsDNA, one strand shown
# T8 sequence: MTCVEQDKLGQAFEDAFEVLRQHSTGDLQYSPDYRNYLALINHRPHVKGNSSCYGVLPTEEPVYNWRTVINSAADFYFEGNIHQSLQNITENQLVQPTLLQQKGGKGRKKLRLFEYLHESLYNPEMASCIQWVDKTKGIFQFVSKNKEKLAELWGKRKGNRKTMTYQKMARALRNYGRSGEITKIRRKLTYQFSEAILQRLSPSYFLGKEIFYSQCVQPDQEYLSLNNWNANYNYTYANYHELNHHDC
# How it was run: as §1
# [14] = molecular target: ELF4 (Homo sapiens, UniProt Q99607 1-663); settings: protein: recombinant; tags: N-terminal GST; dsDNA, one strand shown
# How it was run: as §1
# [15] = molecular target: T9, ELK4 (Homo sapiens, UniProt P28324-2 1-405); settings: protein: recombinant; tags: N-terminal GST; dsDNA, one strand shown
# T9 sequence: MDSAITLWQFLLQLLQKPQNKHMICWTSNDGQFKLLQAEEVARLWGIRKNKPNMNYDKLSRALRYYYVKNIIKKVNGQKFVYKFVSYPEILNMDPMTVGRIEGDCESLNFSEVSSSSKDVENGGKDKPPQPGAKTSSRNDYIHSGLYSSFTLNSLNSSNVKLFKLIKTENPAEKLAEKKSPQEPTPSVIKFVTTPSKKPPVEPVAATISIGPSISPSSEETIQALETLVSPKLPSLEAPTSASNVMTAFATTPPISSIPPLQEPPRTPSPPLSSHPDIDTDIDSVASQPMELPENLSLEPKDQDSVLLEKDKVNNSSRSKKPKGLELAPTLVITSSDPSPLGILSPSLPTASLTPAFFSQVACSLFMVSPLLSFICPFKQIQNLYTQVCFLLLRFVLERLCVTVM
# How it was run: as §1
# [16] = molecular target: T10, ETV2 (Homo sapiens, UniProt O00321 1-342); settings: protein: recombinant; tags: N-terminal GST; dsDNA, one strand shown
# T10 sequence: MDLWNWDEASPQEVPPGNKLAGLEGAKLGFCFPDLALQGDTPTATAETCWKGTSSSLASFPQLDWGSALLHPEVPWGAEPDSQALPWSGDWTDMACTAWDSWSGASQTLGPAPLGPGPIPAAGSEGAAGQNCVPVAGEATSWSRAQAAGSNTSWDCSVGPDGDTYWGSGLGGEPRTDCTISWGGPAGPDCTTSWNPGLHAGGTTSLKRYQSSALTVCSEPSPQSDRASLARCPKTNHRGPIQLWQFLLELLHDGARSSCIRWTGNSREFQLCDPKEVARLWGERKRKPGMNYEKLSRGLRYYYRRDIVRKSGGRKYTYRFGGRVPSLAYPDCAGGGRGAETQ
# How it was run: as §1
# [17] = molecular target: T11, ELF3 (Homo sapiens, UniProt P78545 1-371); settings: protein: recombinant; tags: N-terminal GST; dsDNA, one strand shown
# T11 sequence: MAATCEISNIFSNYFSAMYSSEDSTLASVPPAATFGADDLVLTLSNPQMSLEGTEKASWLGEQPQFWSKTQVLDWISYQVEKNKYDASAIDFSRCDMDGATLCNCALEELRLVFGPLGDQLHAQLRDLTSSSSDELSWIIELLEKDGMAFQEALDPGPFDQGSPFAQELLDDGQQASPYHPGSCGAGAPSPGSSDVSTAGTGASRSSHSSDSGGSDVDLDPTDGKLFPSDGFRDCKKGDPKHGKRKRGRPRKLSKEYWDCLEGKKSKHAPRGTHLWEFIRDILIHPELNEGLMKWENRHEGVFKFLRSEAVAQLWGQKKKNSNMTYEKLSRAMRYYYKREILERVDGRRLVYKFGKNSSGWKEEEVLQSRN
# How it was run: as §1
# [18] = molecular target: CRX (Homo sapiens, UniProt O43186 1-299); settings: protein: recombinant; tags: N-terminal GST; dsDNA, one strand shown
# How it was run: as §1
# [19] = molecular target: ETV1 (Homo sapiens, UniProt P50549 1-477); settings: protein: recombinant; tags: N-terminal GST; dsDNA, one strand shown
# How it was run: as §1
# Chain of ELF1 (P32519 whole entry): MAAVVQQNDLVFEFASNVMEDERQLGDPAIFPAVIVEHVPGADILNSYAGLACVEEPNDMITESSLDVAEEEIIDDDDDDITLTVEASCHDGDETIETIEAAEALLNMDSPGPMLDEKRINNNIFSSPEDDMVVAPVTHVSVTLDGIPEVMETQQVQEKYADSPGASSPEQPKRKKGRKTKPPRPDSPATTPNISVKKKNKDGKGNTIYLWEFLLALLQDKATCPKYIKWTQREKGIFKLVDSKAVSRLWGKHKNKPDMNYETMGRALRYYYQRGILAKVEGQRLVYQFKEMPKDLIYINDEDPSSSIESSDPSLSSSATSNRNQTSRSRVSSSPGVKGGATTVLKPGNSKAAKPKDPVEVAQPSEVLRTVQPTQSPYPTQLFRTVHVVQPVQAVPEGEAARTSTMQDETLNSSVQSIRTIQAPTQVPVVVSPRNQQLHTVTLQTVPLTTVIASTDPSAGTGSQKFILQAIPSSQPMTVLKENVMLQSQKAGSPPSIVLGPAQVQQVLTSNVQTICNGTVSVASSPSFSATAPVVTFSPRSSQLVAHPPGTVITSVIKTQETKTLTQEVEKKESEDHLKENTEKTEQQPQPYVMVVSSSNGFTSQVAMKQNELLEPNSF
# Chain of ELF4 (Q99607 whole entry): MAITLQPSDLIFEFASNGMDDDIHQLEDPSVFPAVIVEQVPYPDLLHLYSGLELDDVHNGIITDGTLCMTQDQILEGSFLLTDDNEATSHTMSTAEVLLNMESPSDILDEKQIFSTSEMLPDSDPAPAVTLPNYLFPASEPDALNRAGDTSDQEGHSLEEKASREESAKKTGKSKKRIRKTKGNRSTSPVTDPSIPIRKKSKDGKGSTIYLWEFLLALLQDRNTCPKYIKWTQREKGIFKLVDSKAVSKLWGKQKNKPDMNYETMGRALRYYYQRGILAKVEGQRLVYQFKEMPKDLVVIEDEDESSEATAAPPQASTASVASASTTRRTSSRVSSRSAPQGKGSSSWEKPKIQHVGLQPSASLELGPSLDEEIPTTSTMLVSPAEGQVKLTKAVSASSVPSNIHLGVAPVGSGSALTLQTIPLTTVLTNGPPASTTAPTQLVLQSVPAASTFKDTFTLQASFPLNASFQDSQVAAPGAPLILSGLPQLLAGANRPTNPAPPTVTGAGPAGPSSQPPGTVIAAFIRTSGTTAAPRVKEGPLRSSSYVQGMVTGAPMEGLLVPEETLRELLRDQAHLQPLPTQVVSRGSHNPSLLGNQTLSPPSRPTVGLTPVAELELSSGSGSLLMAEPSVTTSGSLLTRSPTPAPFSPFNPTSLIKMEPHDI
# Chain of CRX (O43186 whole entry): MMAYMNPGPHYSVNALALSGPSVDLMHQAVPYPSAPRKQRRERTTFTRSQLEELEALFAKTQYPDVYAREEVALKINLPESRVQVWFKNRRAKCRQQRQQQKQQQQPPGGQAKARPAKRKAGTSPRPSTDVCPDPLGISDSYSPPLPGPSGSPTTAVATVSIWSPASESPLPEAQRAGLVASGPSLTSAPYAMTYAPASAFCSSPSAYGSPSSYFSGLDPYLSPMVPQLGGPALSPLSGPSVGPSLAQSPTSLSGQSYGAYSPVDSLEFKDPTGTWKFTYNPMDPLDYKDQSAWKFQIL
# Chain of SPIB (Q01892 whole entry): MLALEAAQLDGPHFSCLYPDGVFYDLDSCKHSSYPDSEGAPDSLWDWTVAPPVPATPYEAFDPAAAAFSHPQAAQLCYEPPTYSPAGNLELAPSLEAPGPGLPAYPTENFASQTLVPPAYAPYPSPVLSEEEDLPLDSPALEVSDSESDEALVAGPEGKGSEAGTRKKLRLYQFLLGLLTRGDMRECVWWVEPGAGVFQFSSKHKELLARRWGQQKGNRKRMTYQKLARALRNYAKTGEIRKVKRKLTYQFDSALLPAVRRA
# Chain of ETV1 (P50549 whole entry): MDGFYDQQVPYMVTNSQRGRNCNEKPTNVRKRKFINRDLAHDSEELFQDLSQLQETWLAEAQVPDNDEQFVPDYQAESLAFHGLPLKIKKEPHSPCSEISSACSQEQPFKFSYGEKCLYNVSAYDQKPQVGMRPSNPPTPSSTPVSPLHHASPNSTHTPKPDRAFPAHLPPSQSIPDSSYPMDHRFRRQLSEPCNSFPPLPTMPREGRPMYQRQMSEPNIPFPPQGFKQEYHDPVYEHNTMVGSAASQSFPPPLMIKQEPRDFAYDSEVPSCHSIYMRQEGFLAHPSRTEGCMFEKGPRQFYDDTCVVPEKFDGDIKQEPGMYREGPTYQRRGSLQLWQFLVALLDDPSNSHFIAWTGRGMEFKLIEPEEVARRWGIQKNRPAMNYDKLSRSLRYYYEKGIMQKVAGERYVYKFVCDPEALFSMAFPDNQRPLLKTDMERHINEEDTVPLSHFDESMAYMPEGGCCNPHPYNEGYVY
# Chain of ETV5 (P41161 whole entry): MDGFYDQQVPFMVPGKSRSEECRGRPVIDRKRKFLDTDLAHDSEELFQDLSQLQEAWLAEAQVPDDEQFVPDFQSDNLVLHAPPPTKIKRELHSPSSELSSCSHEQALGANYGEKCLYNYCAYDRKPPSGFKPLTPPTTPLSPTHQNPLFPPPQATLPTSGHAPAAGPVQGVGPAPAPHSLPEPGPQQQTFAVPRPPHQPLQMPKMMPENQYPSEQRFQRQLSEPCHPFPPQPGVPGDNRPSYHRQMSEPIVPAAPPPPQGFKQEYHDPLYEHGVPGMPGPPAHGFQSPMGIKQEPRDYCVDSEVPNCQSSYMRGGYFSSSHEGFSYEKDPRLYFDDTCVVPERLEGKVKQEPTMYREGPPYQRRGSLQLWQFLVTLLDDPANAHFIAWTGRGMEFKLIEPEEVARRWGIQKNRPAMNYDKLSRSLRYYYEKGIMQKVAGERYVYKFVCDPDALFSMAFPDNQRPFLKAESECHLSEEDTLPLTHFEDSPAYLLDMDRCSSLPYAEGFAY
# Chain of HSF1 (Q00613 whole entry): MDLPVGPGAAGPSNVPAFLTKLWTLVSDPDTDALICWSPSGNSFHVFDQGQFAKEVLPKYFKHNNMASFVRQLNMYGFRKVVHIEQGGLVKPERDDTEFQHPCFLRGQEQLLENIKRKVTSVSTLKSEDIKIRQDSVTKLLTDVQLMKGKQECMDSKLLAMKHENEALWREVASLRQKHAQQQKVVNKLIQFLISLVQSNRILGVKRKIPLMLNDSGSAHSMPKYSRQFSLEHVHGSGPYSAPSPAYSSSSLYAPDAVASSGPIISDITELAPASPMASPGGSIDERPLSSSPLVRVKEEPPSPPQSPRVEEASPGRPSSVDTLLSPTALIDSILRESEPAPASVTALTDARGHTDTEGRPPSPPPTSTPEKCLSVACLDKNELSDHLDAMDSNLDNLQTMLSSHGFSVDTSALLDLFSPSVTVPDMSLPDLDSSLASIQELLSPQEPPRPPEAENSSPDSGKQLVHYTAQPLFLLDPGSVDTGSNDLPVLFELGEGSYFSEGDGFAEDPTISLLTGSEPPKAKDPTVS
sequence,measurement,setting,value
GGACCT,binding signal,[1],"1.42 fold enrichment (6-mer frequency, TF over GST control)"
same,binding signal,[2],"1.37 fold enrichment (6-mer frequency, TF over GST control)"
same,binding signal,[3],"1.41 fold enrichment (6-mer frequency, TF over GST control)"
same,binding signal,[4],"1.33 fold enrichment (6-mer frequency, TF over GST control)"
same,binding signal,[5],"1.35 fold enrichment (6-mer frequency, TF over GST control)"
same,binding signal,[6],"1.35 fold enrichment (6-mer frequency, TF over GST control)"
same,binding signal,[7],"1.28 fold enrichment (6-mer frequency, TF over GST control)"
same,binding signal,[8],"1.33 fold enrichment (6-mer frequency, TF over GST control)"
same,binding signal,[9],"1.37 fold enrichment (6-mer frequency, TF over GST control)"
same,binding signal,[10],"1.47 fold enrichment (6-mer frequency, TF over GST control)"
same,binding signal,[11],"1.37 fold enrichment (6-mer frequency, TF over GST control)"
same,binding signal,[12],"1.18 fold enrichment (6-mer frequency, TF over GST control)"
same,binding signal,[13],"1.46 fold enrichment (6-mer frequency, TF over GST control)"
same,binding signal,[14],"1.42 fold enrichment (6-mer frequency, TF over GST control)"
same,binding signal,[15],"1.31 fold enrichment (6-mer frequency, TF over GST control)"
same,binding signal,[16],"1.57 fold enrichment (6-mer frequency, TF over GST control)"
same,binding signal,[17],"1.14 fold enrichment (6-mer frequency, TF over GST control)"
same,binding signal,[18],"1.1 fold enrichment (6-mer frequency, TF over GST control)"
same,binding signal,[19],"1.28 fold enrichment (6-mer frequency, TF over GST control)"

# Source: publication PMC7862700, “An all-to-all approach to the identification of sequence-specific readers for epigenetic DNA modifications on cytosine”
